Compounds with a hit are over-represented: about 3.8% of the library has one in this group of screens.
S2 tox: reduces viability in counter-screen for ATXN expression inhibitors. AID 651635. S2 cells (HEK-293 line with an ATXN2-luciferase reporter) viability, CellTiter-Fluor protease fluorescence, 24 h. Potency, µM (top dose mostly 56.7 µM), hits mostly cytotoxic. 400,000 tested, 0.49% active; note: nearly all actives have a fitted effect of over 40% in size
HepG2 viability: HepG2 cytotoxicity, counter-screen for TGF-b inhibitors; 410,000 tested, 0.76% active; HepG2 CAGA-GFP viability, ATP luminescence, 18 h; Potency, µM (top dose mostly 46.1 µM), usual class: cytotoxic; AID 588856
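CellTiter-Glo luminescence gave cytotoxicity after 18 hours at 37 degrees C. The cells were HepG2 CAGA-GFP in 1% FBS DMEM, stimulated with 500 pg/mL TGF-beta after compound addition. %Activity was normalised to no-cell wells (complete cell-killing) and DMSO (no toxicity), and curves were fitted and classified.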
TGFb inhibitor: blocks TGF-b signaling | HepG2 CAGA-GFP TGF-b/SMAD3 reporter, GFP fluorescence, 18 h; TGF-beta stimulated, 500 pg/mL final | Potency, µM (doses to about 46.1 µM), actives largely listed as inhibitors | 410,000 tested, 1.2% active | AID 588855; note: nearly all actives have a fitted effect of over 65% in size
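Using HEPG2 CAGA-GFP reporter cells at 1000 cells/well, we pinned test compounds, stimulated with recombinant TGF-beta (500 pg/mL final) and measured total well GFP after 18 h.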
Nrf2 block: blocks Nrf2 signaling | A549 ARE-Fluc reporter, luciferase luminescence, 18-24 h | 360,000 tested, 2.1% active | Potency, µM (series often up to 46 µM), usual class: inhibitors; note: nearly all actives have a fitted effect of over 60% in size
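Two sequential reads on A549 ARE_Fluc cells exposed to compound for 18-24 h: a CellTiter-Fluor fluorescence read for viability, then a luciferase luminescence read for Nrf2/ARE activity.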
ATXN2 expr inh: ATXN2 expression inhibition. HEK-293 ATXN2-luciferase reporter, luminescence, 24 h. Potency, µM (highest dose often 57 µM), most hits filed as inhibitors. 360,000 tested, 0.72% active. AID 1745845; note: nearly all actives have a fitted effect of over 55% in size
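ATXN2-luciferase reporter cells (luciferase flanked by upstream and downstream ATXN2 gene portions) were treated 24 h at 37 °C with compounds at up to 57 uM. SteadyGlo luminescence gave expression; GF-AFC fluorescence gave viability.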
A549 viability: kills or reduces viability of A549 cells in Nrf2 counter-screen. A549 ARE-Fluc cells, CellTiter-Fluor viability, 18-24 h. 390,000 tested, 0.16% active. Potency, µM (series often up to 46 µM), usual class: inhibitors
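Cytotoxicity counterscreen: CellTiter-Fluor fluorescence was measured in A549 ARE_Fluc cells after 18-24 h of compound exposure in a concentration series. The subsequent BugLite luminescent read reports ARE-luciferase activity.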
Of the large screens only hits and unclear results are named; the others gave an inactive call. Calls come from the whole dose curve; as a rule, active = well fitted curve in the direction sought with a large enough effect; inconclusive = small, poorly fitted or top-dose-only effect, or another doubt; inactive = no such curve, though single readings can be large; an effect the other way counts as inactive or inconclusive.

O=C(NCc1ccccc1)c1nc(S(=O)(=O)Cc2ccc(F)cc2)ncc1Cl	TGFb inhibitor inconclusive, Nrf2 block 25.9µM, A549 viability inconclusive (no result: S2 tox, ATXN2 expr inh)
O=C(N/N=C/c1cccs1)c1cncc(Br)c1	Nrf2 block inconclusive
O=c1c(-c2nnc(SCc3ccc(Cl)cc3)o2)cccn1Cc1ccccc1	S2 tox inconclusive, TGFb inhibitor inconclusive, Nrf2 block 20.6µM, A549 viability inconclusive
COc1cccc(NC(=O)CNC(=O)Cn2c(C)cc3ccccc3c2=O)c1	none
O=C(NC(=S)Nc1ccc(Oc2ccccc2)cc1)c1ccc(Cl)cc1	TGFb inhibitor inconclusive, Nrf2 block 26µM
CN(C(=O)c1ccc(NC(=O)Cc2cccc(NC(=O)C3CCCN(C(=O)C4CCCC4)C3)c2)cc1)C1CCCC1 (stereo not drawn)	TGFb inhibitor inconclusive, Nrf2 block 18µM
COc1ccc(Br)cc1CNc1ccc2[nH]c(=O)[nH]c2c1	none
O=C1CCc2cc(S(=O)(=O)Nc3cc(F)cc(Cl)c3)c(F)cc2N1	A549 viability inconclusive (no result: S2 tox, HepG2 viability, TGFb inhibitor, ATXN2 expr inh)
CCOC(=O)c1c(C)[nH]c(C2=NNC(=NC3CC3)SC2)c1C	Nrf2 block inconclusive, ATXN2 expr inh 10.6µM
Cc1ccc(NC(=S)N2CCN(S(C)(=O)=O)CC2)cc1Cl	none
COC(=O)c1c(NC(=O)CC2SC(N)=NC2=O)sc(C)c1C (stereo not drawn)	none
CN[C@@H]1CN(c2ccc3c(=O)c(C(=O)O)cn(-c4nccs4)c3n2)C[C@@H]1OC	ATXN2 expr inh 11µM (no result: S2 tox, HepG2 viability, TGFb inhibitor, Nrf2 block, A549 viability)
O=C(NCCc1ccccc1)C(=O)NCC1CCCN1S(=O)(=O)c1cccs1 (stereo not drawn)	Nrf2 block inconclusive
CCCNC(=O)C1(C)CCN(C(=O)c2cccnc2Oc2ccccc2)C1 (stereo not drawn)	none (no result: Nrf2 block, A549 viability)
CCCCCCCCSc1nnc(/N=C/N(C)C)s1	Nrf2 block inconclusive
CCC(C(=O)NC1CC1)n1nc(C)c2c(C)n(-c3ccc(C)cc3)nc2c1=O (stereo not drawn)	Nrf2 block 16µM
COc1ccc(CN(C)C(=O)c2ccc(COc3ccccc3)cc2)c(OC)c1	S2 tox inconclusive, TGFb inhibitor inconclusive, Nrf2 block inconclusive
COc1cccc2c1C(=O)c1c(O)c3c(c(O)c1C2=O)CC(O)(C(C)=O)CC3OC1CC(O)C(O)C(C)O1 (stereo not drawn)	S2 tox 19µM, Nrf2 block 10µM, ATXN2 expr inh inconclusive, A549 viability inconclusive
CC1=NN(C(=O)Cc2ccc([N+](=O)[O-])cc2)C(O)(C(F)(F)C(F)(F)F)C1 (stereo not drawn)	S2 tox inconclusive, TGFb inhibitor 11µM (no result: ATXN2 expr inh)
CCc1ccc(NC(=O)c2sc3nc(C)c(Cl)c(C)c3c2N)cc1	Nrf2 block 3.66µM
Cc1ccc(C(=O)Nc2ccccc2C(=O)OCc2cc(=O)n3nc(C4CC4)sc3n2)cc1	none (no result: Nrf2 block)
CC(=O)Nc1ccc(NS(=O)(=O)c2c(C(=O)N3CCC(C)CC3)c(C)n(C)c2C)cc1	none (no result: S2 tox, Nrf2 block, ATXN2 expr inh)
O=C(N/N=C/c1ccc([N+](=O)[O-])o1)c1ccc2c(c1)OCO2	HepG2 viability 11µM, TGFb inhibitor 16µM, Nrf2 block inconclusive, ATXN2 expr inh 10µM, A549 viability inconclusive
O=C(Nc1ccc(F)cc1)N1CCCN(c2nccc(C(F)(F)F)n2)CC1	Nrf2 block 11.6µM, A549 viability inconclusive (no result: ATXN2 expr inh)
COc1ccc(OC)c(-c2nnc3n2N=C(c2ccc(OC)c(OCC4CC4)c2)CS3)c1	S2 tox inconclusive, TGFb inhibitor 7.9µM, Nrf2 block 15µM, ATXN2 expr inh inconclusive, A549 viability inconclusive
c1cnc2ccc3c(c2c1)COCO3	none
Cc1cccc(C)c1NC(=O)CN(C)C(=O)c1cccc(S(=O)(=O)N2CCN(c3ccccc3)CC2)c1	TGFb inhibitor inconclusive
CCCC[C@@H]1CNCCN1CCc1cc(C(F)(F)F)cc(C(F)(F)F)c1	S2 tox 35µM, TGFb inhibitor inconclusive, ATXN2 expr inh inconclusive, A549 viability inconclusive
O=C(COC(=O)c1ccccc1-n1cnnn1)c1ccc(F)cc1	Nrf2 block inconclusive
CCCCSc1nc2c([nH]1)c(=S)n(C)c(=O)n2C	S2 tox inconclusive, TGFb inhibitor 5µM, Nrf2 block inconclusive, ATXN2 expr inh inconclusive
Cc1ccnn1CC(=O)N/N=C/c1ccc([N+](=O)[O-])s1	TGFb inhibitor 11.2µM, Nrf2 block 25.9µM, ATXN2 expr inh inconclusive
O=C(CN1CCCCC1)Nc1cc(Cl)ccc1Oc1ccccc1	Nrf2 block inconclusive
C/C(=N\OCc1cccc(C(=O)O)c1)c1ccc(Cl)cc1	Nrf2 block inconclusive, ATXN2 expr inh 2.8µM
CCC(C)(C)C1CCC2(CC1)NC(=O)N(CC(=O)N(C)CC(=O)Nc1ccccc1C(F)(F)F)C2=O (stereo not drawn)	Nrf2 block 15µM
Cc1ccc(NC(=O)c2ccc(NS(=O)(=O)c3ccc4[nH]c(=O)[nH]c4c3)cc2)nc1	none
O=S(=O)(c1ccc2ccccc2c1)N1CCN(c2ccc(O)cc2)CC1	Nrf2 block 10µM (no result: ATXN2 expr inh)
Cn1c(C(=O)OCC(=O)NCCc2ccccc2)cc2sccc21	none
CCc1ccc(NC(=O)c2cc(S(=O)(=O)NC3CCCC3)ccc2F)cc1	TGFb inhibitor inconclusive (no result: S2 tox, Nrf2 block, ATXN2 expr inh)
Cc1ccc2cc3c(N)c(C(=O)N4CCOCC4)sc3nc2c1	Nrf2 block inconclusive
CC(C)c1ccc(S(=O)(=O)N2CCC(n3c(C(F)(F)F)nc4cccnc43)CC2)cc1	none
CC(=O)N(c1ccccc1)C1CCCC1	none
CS(=O)(=O)c1ccc(C(=O)Nc2cc(-c3ccccc3)nn2-c2ccccc2)cc1	Nrf2 block 14.6µM
COc1cc(C2C(C(=O)Nc3ccccc3C)=C(C)Nc3nc(SCc4cc(C)ccc4C)nn32)ccc1O (stereo not drawn)	HepG2 viability 7.08µM, TGFb inhibitor 10µM, Nrf2 block 16.4µM, A549 viability inconclusive (no result: S2 tox, ATXN2 expr inh)
Cc1ccc(C(C(=O)NC2CCCC2)N(C(=O)Cc2cccs2)c2ccc(C)c(C)c2)o1 (stereo not drawn)	TGFb inhibitor inconclusive, Nrf2 block 18µM, A549 viability inconclusive
COc1ccc(Br)cc1/C=N/NC(=O)c1ccco1	Nrf2 block inconclusive
O=C(CSc1nc(O)c(C2CCCCC2)c(=O)[nH]1)Nc1ccccc1Cl	none

Source: PubChem BioAssay (National Center for Advancing Translational Sciences (NCATS))
